Shown are actives, neighbours in structure and some others; about 2.8% of the full set was active somewhere.
KDM5B inhibitor: blocks human KDM5B histone demethylase activity. AID 1347165. hit rate 2.6% among 220,000. Potency, µM (doses to about 57.7 µM), actives largely listed as inhibitors. KDM5B demethylase, FDH-coupled NADH fluorescence (FDH is formaldehyde dehydrogenase). Q9UGL1; active = well fitted inhibition curve with a large enough effect; inconclusive = small, poorly fitted or top-dose-only effect; inactive = no such curve, though single readings can be large or run the other way; note: potency is the fitted concentration of half-maximal effect; 0% is about no effect; nearly all actives have a fitted effect of over 70% in size
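KDM5BΔAP (200 nM final) in 50 mM HEPES pH 7.5, 0.01% Tween-20 was preincubated 10 min at RT with compound over a concentration range. Substrate mix (H3K4me3 12.5 µM, α-KG 25 µM, Fe²⁺, ascorbate, NAD⁺, FDH) was added, and NADH fluorescence change over 30 min gave dose-response curves.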
IP6K1 inhibitor: IP6K1 kinase inhibition; IP6K1 kinase, ADP-Glo luminescence, 2 h; active compounds read low; activity change, % (series mostly up to about 58 µM); AID 1645851; hit rate 0.81% among 140,000; in the data active = activity change below about -25%; note: % is set by controls: 0 for no effect and ±100 for the full control effect
Target sequence (Q92551 whole entry, looked up): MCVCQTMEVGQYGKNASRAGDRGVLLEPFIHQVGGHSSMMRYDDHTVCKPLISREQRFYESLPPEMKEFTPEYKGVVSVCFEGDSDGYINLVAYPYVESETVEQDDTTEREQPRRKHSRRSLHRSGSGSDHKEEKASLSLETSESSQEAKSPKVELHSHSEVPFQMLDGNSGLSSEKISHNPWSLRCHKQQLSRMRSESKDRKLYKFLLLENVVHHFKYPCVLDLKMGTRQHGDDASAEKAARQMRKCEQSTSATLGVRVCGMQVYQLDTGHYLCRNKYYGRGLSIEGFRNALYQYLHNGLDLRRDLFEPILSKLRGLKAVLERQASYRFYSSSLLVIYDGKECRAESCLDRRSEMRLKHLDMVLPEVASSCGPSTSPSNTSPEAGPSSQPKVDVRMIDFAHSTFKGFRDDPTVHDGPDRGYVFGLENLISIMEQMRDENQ
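ADP-Glo luminescence measures ADP made by human IP6K1 during a 2 h RT reaction with ATP/IP6 (mix at 1.3 mM/130 uM); top library doses 57.5 and 19.1 uM final.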
The depositor's hits bear a star.

What do the screens show for `COc1ccc(/C=C/c2nc3ccccc3[nH]c2=O)c(OC)c1`?
KDM5B inhibitor: inactive

What do the screens show for `Cc1ccc(OCCOc2ccc3ccc(=O)oc3c2)cc1C`?
KDM5B inhibitor: inactive

How did Cc1cccc(C)c1-c1nc(C(=O)NCCc2ccc(Cl)cc2)n2ccccc12 do in these assays?
KDM5B inhibitor: 14.1µM*; IP6K1 inhibitor: 9.9

How did COc1ccc2nc3n(c2c1)[C@@H](CNC(=O)C1CCOCC1)COC3 do in these assays?
KDM5B inhibitor: 39.8µM*; IP6K1 inhibitor: 1.3

Results for CC(C)(C)C(=O)NCCSCc1ccsc1 ?
KDM5B inhibitor: inactive

How did CC(C)CCN1CCNC(=O)C1CC(=O)N(C)Cc1nncn1C(C)C (stereo not drawn) do in these assays?
KDM5B inhibitor: inconclusive; IP6K1 inhibitor: 6.0

How did CCN1CC(c2ccccc2)CC2(CCN(C(=O)c3ccn(CC)n3)CC2)C1 (stereo not drawn) do in these assays?
KDM5B inhibitor: inactive; IP6K1 inhibitor: 37.4

How did Cc1ccc(C)c2sc(NC(=O)c3ccc(S(=O)(=O)N(C)C)cc3)nc12 do in these assays?
KDM5B inhibitor: inactive

What do the screens show for `CC(=O)Nc1ccc(NC(=O)C2c3ccccc3C(=O)N(C3CCCC3)C23CCCC3)cc1` (stereo not drawn)?
KDM5B inhibitor: inconclusive; IP6K1 inhibitor: 8.5

How did COC(=O)N1CCN(Cc2ccccc2-c2cccnc2)CC1 do in these assays?
IP6K1 inhibitor: 12.6

How did COC(=O)CNC(=O)c1nc(-c2c(C)cccc2C)c2ccccn12 do in these assays?
KDM5B inhibitor: 28.2µM*; IP6K1 inhibitor: 17.7

What do the screens show for `O=C(Nc1cccc(F)c1)N1Cc2[nH]cnc2C[C@H]1c1nc(-c2ccc3c(c2)OCO3)no1`?
KDM5B inhibitor: inconclusive; IP6K1 inhibitor: 11.7

How did N#CC1CCN(C(=O)c2cc(Br)cn3ccnc23)CC1 do in these assays?
KDM5B inhibitor: 39.8µM*; IP6K1 inhibitor: 2.1

Results for CC(=O)Nc1ccc(-c2c(C3CC3)nn(-c3cccc(C)c3)c2OC(C)=O)cc1 ?
KDM5B inhibitor: inconclusive; IP6K1 inhibitor: 20.6

Results for O=C(c1nc(-c2cccnc2)c2ccccn12)N1CCN(c2ncccn2)CC1 ?
KDM5B inhibitor: inactive; IP6K1 inhibitor: 0.4

Results for O=C1NCCCc2[nH]c(-c3cc(-c4cccc(F)c4)no3)nc21 ?
KDM5B inhibitor: inconclusive; IP6K1 inhibitor: 12.9

How did Cc1ccc(NC(=O)CN(C)C(=O)c2oc3ccccc3c2C)cc1 do in these assays?
KDM5B inhibitor: inactive

How did Cc1cn2nc(C(=O)NC(C)c3ccccc3)cc2c(N2CCCC2)n1 (stereo not drawn) do in these assays?
KDM5B inhibitor: inactive; IP6K1 inhibitor: -11.3

How did CCN(CC)C(=O)c1c(C)sc2ccn(Cc3ccc(F)cc3)c(=O)c12 do in these assays?
KDM5B inhibitor: 25.1µM*; IP6K1 inhibitor: 2.7

What do the screens show for `O=C(Cn1nc2c(cc1=O)CCCCC2)NC1CCCc2c1[nH]c1ccccc21` (stereo not drawn)?
KDM5B inhibitor: 28.2µM*; IP6K1 inhibitor: -7.5

What do the screens show for `CCCN(CCC)c1nc(-c2ccncc2)nc2ccccc12`?
KDM5B inhibitor: inactive

How did Cn1c(=O)c2sc3c(c2n(CC(=O)NCCc2ccccc2)c1=O)COC(C)(C)C3 do in these assays?
KDM5B inhibitor: inactive

Results for CCN(c1ccc2c(c1)OCO2)C1CN(C(=O)OC(C)(C)C)C1 ?
KDM5B inhibitor: 89.1µM*; IP6K1 inhibitor: -16.6

What do the screens show for `COc1ncc(-c2cc(C(=O)NCc3cccnc3)c3c(c2)N(C)CCO3)cn1`?
KDM5B inhibitor: inactive; IP6K1 inhibitor: -14.2

What do the screens show for `CCN1CCC2(CCC1=O)CN(Cc1noc(CC(C)C)n1)CCN2C` (stereo not drawn)?
KDM5B inhibitor: inactive; IP6K1 inhibitor: -4.6

Results for O=c1cc(N2CCOCC2)oc2c(N3CCOCC3)nccc12 ?
KDM5B inhibitor: inconclusive; IP6K1 inhibitor: 3.1

How did O=C(Nc1cccc2ccccc12)O[C@@H]1CO[C@H]2[C@@H]1OC[C@@H]2Nc1nccc(-c2ccccc2)n1 do in these assays?
KDM5B inhibitor: inconclusive; IP6K1 inhibitor: 1.7

How did Cc1noc(C)c1-c1cc(-c2cccc(N[S+](C)(=O)[O-])c2)cn2cncc12 do in these assays?
KDM5B inhibitor: inconclusive; IP6K1 inhibitor: -20.4

What do the screens show for `Cc1cc(C[C@@H]2COC[C@@H]2NC(=O)c2ccc(CSc3ncccn3)o2)on1`?
KDM5B inhibitor: inactive; IP6K1 inhibitor: 15.5

What do the screens show for `O=C(NCc1cccs1)c1ccc2nnc(-c3cc[nH]c3)n2c1`?
IP6K1 inhibitor: -0.7

How did CN1C(=O)c2cccn2CC1CNC(=O)c1cc(CN2CCOCC2)on1 (stereo not drawn) do in these assays?
KDM5B inhibitor: inactive; IP6K1 inhibitor: 7.4

What do the screens show for `Cc1ccc(S(=O)(=O)c2nnn3c2nc(N2CCOCC2)c2ccccc23)cc1`?
KDM5B inhibitor: 79.4µM*; IP6K1 inhibitor: -2.8

What do the screens show for `CN(C)c1ncc2c(n1)CCCC2NC(=O)CN1C(=O)NC(C)(C)C1=O` (stereo not drawn)?
KDM5B inhibitor: inconclusive; IP6K1 inhibitor: -7.3

Results for Cc1cc(C)n(CCC(=O)N[C@@H]2CN(Cc3ccccc3)C[C@H]2CN(C)C)n1 ?
KDM5B inhibitor: inactive; IP6K1 inhibitor: -3.5

What do the screens show for `Cc1noc(-c2ccn3c(CNC(=O)c4nccc5ccccc45)nnc3c2)n1`?
KDM5B inhibitor: 31.6µM*; IP6K1 inhibitor: 6.8

What do the screens show for `CCCOCCCNC(=O)c1c(C)noc1-c1ccc(C(C)(C)C)cc1`?
KDM5B inhibitor: inactive; IP6K1 inhibitor: 2.8

Results for Cc1ccc2c(c1C)NC(=O)C2(O)C(F)(F)F (stereo not drawn) ?
KDM5B inhibitor: inactive

How did O=C(CN1CCCC(c2nc3ccccc3o2)C1)NCC(F)(F)F (stereo not drawn) do in these assays?
KDM5B inhibitor: inactive

What do the screens show for `O=C(Cc1c[nH]c2ncc(-c3cccnc3)cc12)NCCc1ccccn1`?
KDM5B inhibitor: inactive; IP6K1 inhibitor: 3.3

Results for Cc1ccc(C)c(OCc2ccc(-c3nc(C#N)c(N4CCC(C(N)=O)CC4)o3)o2)c1 ?
KDM5B inhibitor: inactive

Results for O=C(Nc1c(NCC2CCCCC2)c2ccccc2oc1=O)c1cccc(F)c1 ?
KDM5B inhibitor: inactive

Results for O=C(c1n[nH]c2c1CCCC2)N1CCc2c(nc3cc[nH]n3c2=O)C1 ?
KDM5B inhibitor: 28.2µM*; IP6K1 inhibitor: 11.8

What do the screens show for `Cc1ccc(-c2cc(C(=O)NCCc3ccc(F)cc3)c3cnn(C)c3n2)c(C)c1`?
IP6K1 inhibitor: -2.6

Results for Cc1cccc(C(=O)N2CCC(c3nc4ccccc4o3)CC2)c1 ?
KDM5B inhibitor: inactive

What do the screens show for `CNc1ccc(OC2CCN(C(=O)COC)CC2)nc1`?
KDM5B inhibitor: 28.2µM*; IP6K1 inhibitor: 2.1

Results for COc1ccc(-c2noc(-c3ccc(N4C[C@H]5CC[C@H]4C5)nc3)n2)cc1 ?
KDM5B inhibitor: 31.6µM*; IP6K1 inhibitor: 4.5

Results for CN(C)C(=O)N1CCC2(CC1)CN(C(=O)c1ccnc(N)c1)Cc1ccccc1O2 ?
KDM5B inhibitor: 79.4µM*; IP6K1 inhibitor: -2.4

Results for CC(C)c1noc(-c2cccn3c(CNC(=O)c4cc(F)ccc4Cl)nnc23)n1 ?
KDM5B inhibitor: 22.4µM*; IP6K1 inhibitor: 0.7

Results for CC(=O)Oc1c(-c2ccc(NC(=O)C3CC3)cc2)c(-c2ccc3c(c2)OCO3)nn1-c1cccc(C)c1 ?
KDM5B inhibitor: 35.5µM*; IP6K1 inhibitor: -5.5

What do the screens show for `Cc1cc(-c2nc3ncccc3[nH]2)c(C)[nH]1`?
KDM5B inhibitor: inconclusive; IP6K1 inhibitor: 7.9

What do the screens show for `Cc1cc(C(=O)N[C@H]2[C@H](O)[C@H](O)C[C@@H]2c2cccnc2)nn1C`?
KDM5B inhibitor: inactive; IP6K1 inhibitor: 10.2

What do the screens show for `CCN(CC(=O)NC)S(=O)(=O)N1CCCC(C)C1` (stereo not drawn)?
KDM5B inhibitor: inactive

Results for CSCCNC(=O)c1ccc2nnc(-c3cccc(OC(F)(F)F)c3)n2c1 ?
IP6K1 inhibitor: 7.3
